# Screening results (PubChem)
# Sampled rows, rich in hits. Any-hit rate of the full collection: about 8.2%.
# ELG1 repair inh: inhibitors of ELG1-dependent DNA repair in HEK293T cells; HEK293T ELG1-luciferase reporter, luminescence, 16 h; DNA damage induced by 5-fluorouridine; Potency, µM (top dose mostly 46.1 µM), for inactives: at the top dose activity change, negative = inhibition, hits mostly inhibitors; 2.3% of 330,000 active; AID 504467; note: % is set by controls: 0 for no effect and ±100 for the full control effect; nearly all actives have a fitted effect of over 55% in size
#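 DMSO vehicle served as the neutral condition. Each well held 2,000 cells given 5-fluorouridine plus compound; after 16 hr at 37 °C/5% CO2, ONE-Glo was added and luciferase measured 30 min later.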
# MCF10A rereplic: induces DNA re-replication in MCF 10a normal breast cells. MCF 10A DNA re-replication, Hoechst nuclear intensity, 48 h. Potency, µM (doses to about 46.1 µM), inactives show top-dose activity, positive = re-replication, hits mostly activators. 2.9% of 350,000 active. AID 624296; note: % of control where 0% means no effect; nearly all actives have a fitted effect of over 50% in size
# SW480 rereplic: induces DNA re-replication in SW480 colon adenocarcinoma cells. SW480 DNA re-replication, Hoechst DNA content imaging, 48 h. Potency, µM (doses to about 46.1 µM), without a hit: top-dose re-replication activation, usual class: activators. 1.8% of 340,000 active; note: % of control where 0% means no effect; nearly all actives have a fitted effect of over 55% in size
#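 DNA re-replication was detected as more nuclei of elevated Hoechst intensity after 48 hr exposure to compound (23 nL pinned per well of 250 cells).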
# KB-V1 cytotox: KB-V1 MDR subline cytotoxicity; 3.4% of 400,000 active; KB-V1 MDR cells viability, CellTiter-Glo, 72 h; AID 1347076; Potency, µM (top dose mostly 46.1 µM), most hits filed as cytotoxic; note: % is set by controls: 0 for no effect and ±100 for the full control effect; nearly all actives have a fitted effect of over 60% in size
#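 Readout: CellTiter-Glo luminescence, 10 min after addition. Cells: KB-V1 MDR subline, 72 h at 37 degrees C with compound. Analysis: corrected, normalized data fitted to concentration-effect curves.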
# KB-3-1 tox: KB-3-1 parental cell cytotoxicity; KB-3-1 viability, CellTiter-Glo ATP luminescence, 72 h; Potency, µM (highest dose often 46.1 µM), hits mostly cytotoxic; 1.4% of 400,000 active; note: % is set by controls: 0 for no effect and ±100 for the full control effect; nearly all actives have a fitted effect of over 60% in size
#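 Cytotoxicity measured as CellTiter-Glo luminescence after 72 h at 37 C. Compound titrations were pinned onto drug-naive KB-3-1 parental adenocarcinoma cells grown in DMEM with 10% FBS, and normalized data fitted to concentration-response curves.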
# The depositor's hits bear a star; i = inactive; ? = inconclusive; / = not tested or not shown; [ ] = dose if it differs, or a comment. Calls come from the whole dose curve; as a rule, active = well fitted curve in the direction sought with a large enough effect; inconclusive = small, poorly fitted or top-dose-only effect, or another doubt; inactive = no such curve, though single readings can be large; an effect the other way counts as inactive or inconclusive. Potency is the fitted concentration of half-maximal effect.
SMILES,ELG1 repair inh,MCF10A rereplic,SW480 rereplic,KB-V1 cytotox,KB-3-1 tox
Cc1ccc(N2C(=O)CC(N(O)C3CC(=O)N(c4ccc(C)cc4)C3=O)C2=O)cc1 (centres undefined),5%,4%,0%,i,i
Cc1ccc(NC(=O)CN(C)C(=O)C2CSC3(C)CCC(=O)N23)cc1 (centres undefined),/,/,/,i,i
CCCCNC(=O)[C@@](CC)(ONc1ccccc1C(F)(F)F)c1cccc2ccccc12,-2%,?,?,i,i
NC(=O)C1CCN(C(=O)c2cc(Cl)c3c(c2)OCCO3)CC1,?,0%,-8%,i,i
CCCCCCCCCCCCCCCC[N+](C)(C)Cc1ccccc1,/,13µM*,?,/,/
O=C(CC(SCCO)c1ccc([N+](=O)[O-])cc1)c1ccco1 (centres undefined),?,16%,26%,i,21µM*
Cc1ccccc1-c1cc(C(=O)NCc2ccco2)n(CC2CC(c3cccnc3)=NO2)n1 (centres undefined),?,?,4%[9.22 µM],i,?
CN(CCc1ccccc1)C(=O)CC1C(=O)NCCN1Cc1ccccn1 (centres undefined),/,/,/,i,i
O=c1oc2ccccc2cc1-c1nc2ccccc2o1,?,3%,3%,i,i
COc1ccc(CN(C)C(C)C(=O)Nc2ccc(S(=O)(=O)N3CCCCC3)cc2)c(OC)c1 (centres undefined),?,18µM*,?,i,i
COc1cc2ccccc2cc1C(=O)OCC(=O)N1CCOCC1,-6%,-1%,-6%,i,i
Cn1cnnc1SCC(=O)NC1CC1,0%,-5%,-1%,/,/
Oc1ccc(Cl)cc1CNCc1ccc(Cl)nc1,17%,?,-8%,?,i
COc1cccc(-c2cnc3c(NC=O)cc(-c4cc(OC)c(OC)c(OC)c4)cn23)c1,/,/,/,?,i
Cc1ccc(N2C(=O)CSC23C(=O)N(Cc2ccccc2F)c2ccccc23)cc1F (centres undefined),/,/,/,10µM*,?
CCn1ccc(=N)cc1,5%,-4%,-2%,i,i
O=c1cc(-c2ccccc2)[nH]c2nc3ccccc3n12,?,6.5µM*,10µM*,?,?
CCC(=O)Nc1ccc(N2CCN(C(=O)c3ccco3)CC2)c(Cl)c1,?,0%,4%,i,i
CCn1cc(C(=O)OCC(=O)c2cc(C)n(-c3cccc(C(F)(F)F)c3)c2C)c(=O)c2ccc(C)nc21,?,12%,-53%,23µM*,i
COc1ccc(C(=O)CCc2ccc(OC)c(OC)c2)cc1,/,9%,-1%,i,?
Cc1ccccc1NS(=O)(=O)c1csc(C(N)=O)c1,0%,-1%,-16%,i,i
CC[C@H](NC(C)C)[C@H](O)c1ccc(O)c(O)c1,/,14%,?,/,/
COc1ccc2sc(-c3ccc(SC)cc3)c(/C=C/c3ccc(OC)c(OC)c3)c2c1,0%,9.2µM*,17%,i,i
COc1ccc(-c2oc3ncnc(NCCCN4CCOCC4)c3c2-c2ccc(OC)cc2)cc1,16µM*,?,?,18µM*,i
CCOC(=O)Cc1csc(NC(=O)CSc2nc(N)c3c(C)c(C)sc3n2)n1,?,8%,0%,8.2µM*,i
SMILES,ELG1 repair inh,MCF10A rereplic,SW480 rereplic,KB-V1 cytotox,KB-3-1 tox
CCC(=O)N1CCN(c2ccc(NC(=O)c3ccc([N+](=O)[O-])o3)cc2)CC1,-16%,11%,0%,?,?
Cc1cc(C(=O)N/N=C/c2ccc(Cl)c([N+](=O)[O-])c2)c(C)n1-c1ccc(F)cc1,?,12µM*,17%,?,5.8µM*
Cc1ccc(NC(=O)CSc2nc(NS(=O)(=O)c3ccc(C)cc3)cc(=O)[nH]2)cc1,-2%,?,0%,4.1µM*,i
Cc1cc(C)nc(N2CCCC(C(=O)Nc3ccc4c(c3)OCO4)C2)n1 (centres undefined),2%,11%,3%,23µM*,i
Cn1c(=O)c2cc(C(=O)NCCCN3CCN(c4ccc(F)cc4)CC3)sc2c2ccccc21,/,/,/,i,i
CC(=O)Nc1ccc2nc(CN3CCC(CO)(CCc4ccccc4)CC3)ccc2c1,5%,18µM*,0%,i,i
COc1ccc(NC(=O)/C=C/c2cc(Br)ccc2OC)cc1,?,?,-1%,i,i
CCc1ccc(C(=O)COC(=O)c2cc([N+](=O)[O-])ccc2N2CCOCC2)cc1,?,4.6µM*,10µM*,6.5µM*,?
O=c1oc2ccc3ccccc3c2cc1-c1nc2ccccc2o1,/,?,18µM*,i,i
COc1cc(C(C)=O)ccc1OCC(=O)Nc1ccc(C)c(S(=O)(=O)N2CCCCCC2)c1,?,-1%,-5%,i,i
O=C(/C=C/c1ccc2ccccc2n1)N1CCN(S(=O)(=O)c2ccccc2F)CC1,16µM*,?,11%,i,?
CC(C)C(Cl)=NOC(=O)Nc1ccc(S(N)(=O)=O)cc1,/,2.9µM*,?,i,i
CCOc1c(OC)ccc2c3c(c(=O)oc12)CCCC3,-12%,15%,-12%,8.2µM*,i
COc1ccc(Cn2cc(C(=O)c3ccc(C)c(C)c3)c(=O)c3ccccc32)cc1,/,/,/,i,i
CCN1C[C@@H]2[C@@H]3C(=O)N(Cc4ccccc4)C(=O)[C@@H]3[C@](Cc3ccccc3)(C1=O)N2C(=O)c1ccc(Br)cc1,/,?,0%,i,i
Cc1c(NS(=O)(=O)c2ccc(Br)cc2)c(=O)n(-c2ccccc2)n1C,-4%,-3%,-6%,i,i
CCC(Oc1ccccc1)C(=O)Nc1ccccc1C(=O)N1CCCCC1 (centres undefined),?,12%,-5%,12µM*,i
COc1cccc(NC(=O)C(Sc2nnc3ccccn23)c2ccccc2)c1 (centres undefined),-4%,?,-3%,21µM*,i
COc1ccc(C)cc1N(C)C(=O)Cc1c(C(=O)O)n(C)c2ccccc12,-6%,10%,-1%,i,i
CN(C(=O)CC(=O)Nc1ccc(Cl)c(Cl)c1)c1ccccc1,3%,-40%,-22%,i,i
CN(CC(=O)Nc1ccccc1Cl)C(=O)CSc1nc2ccccc2s1,14%,-3%,2%,16µM*,i
CC(=NCc1ccco1)c1c(C)[nH]n(-c2nc3ccccc3s2)c1=O,?,30%,-3%,?,?
N#CCCn1cc(CNCc2cccnc2)c(-c2ccccc2)n1,/,/,/,i,i
COc1cc(OC)cc(C(=O)NC2CCN(CCCOc3ccccc3)CC2)c1,-19%,26%,-4%,i,i
COc1ccc2cc(C(c3nnnn3CCc3ccccc3)N3CCCC(C)C3)c(=O)[nH]c2c1 (centres undefined),-17%,-37%,9%,18µM*,i
COc1cccc2cc(-c3nc4ccccc4[nH]3)c(=O)oc12,?,12%,?,i,i
